Test results from PubChem BioAssay (NCATS).
Results filed as inconclusive are left out. Where a call stands in place of a potency, no number is given. A number with no mark means an inactive call. Active and inactive are the calls of the source. Calls come from the whole dose curve; as a rule, active = well fitted curve in the direction sought with a large enough effect; inconclusive = small, poorly fitted or top-dose-only effect, or another doubt; inactive = no such curve, though single readings can be large; an effect the other way counts as inactive or inconclusive. Where a SMILES comes first, the peptide text is derived from it. [ ]: non-standard residue; d: D form.

Columns and labels:
[1] = Primary qHTS for inhibitors of nuclear receptor binding SET domain protein 2 (NSD2) in an isogenic RCH-ACV NSD2 p.E1099K mutant (9B) (AID 1645876); note: potency is the fitted concentration of half-maximal effect
[2] = Primary qHTS for inhibitors of nuclear receptor binding SET domain protein 2 (NSD2) in an RCH-ACV wild type WT cells (2C) (AID 1645877)
Note: nearly all actives have a fitted effect of over 70% in size.

COc1cc(/C=C/C(=O)OC2CC(C)=C(C(=O)O)/C2=C/CO[C@@H]2O[C@H](CO)[C@@H](O)[C@H](O)[C@H]2O)ccc1O (stereo not given in full)
Potency [1]: inactive
Potency [2]: inactive

C=C1C2(CCC(=O)OC2(C)C)CC(OC(=O)/C(C)=C/C)C2(C)C13OC14C(=O)OC(C)(C(=O)C12C(=O)OC4C)C3OC(C)=O (stereo not given)
Potency [1]: inactive
Potency [2]: inactive

COC(=O)[C@@]1(C)CC[C@]2(C(=O)O[C@@H]3O[C@H](CO)[C@@H](O)[C@H](O)[C@H]3O)CC[C@]3(C)C(=CCC4[C@@]5(C)CC[C@H](O[C@@H]6O[C@H](C(=O)O)[C@@H](O)[C@H](O)[C@H]6O)C(C)(C)C5CC[C@]43C)[C@@H]2C1 (stereo not given in full)
activity change, negative = viability loss [1]: -18.6% [at 9.23 µM]
activity change, negative = cell killing [2]: -26.4% [at 9.23 µM]

OC[C@H]1O[C@@H](OCCc2ccc(O)cc2)[C@H](O)[C@@H](O)[C@@H]1O
Potency [1]: inactive
Potency [2]: inactive

CC(=O)O[C@H]1[C@H](C)[C@@H](O)[C@H]2[C@@H]1C=C(C(=O)O)[C@H]1C[C@@H]3[C@H]([C@H]21)[C@H]1C(=O)O[C@@H]2CC[C@@]3(C)O[C@]1(O)[C@@H]2C
Potency [1]: inactive
Potency [2]: inactive

COc1cc(C(C)=O)ccc1O[C@@H]1O[C@H](CO[C@@H]2O[C@@H](C)[C@H](O)[C@@H](O)[C@H]2O)[C@@H](O)[C@H](O)[C@H]1O
Potency [1]: inactive
Potency [2]: inactive

C[C@H]1CC[C@@]2(OC1)O[C@H]1CC3C4CC=C5C[C@H](O)C[C@@H](O[C@@H]6O[C@@H](C)[C@H](O)[C@@H](O)[C@H]6O[C@@H]6O[C@@H](C)[C@H](O)[C@@H](O)[C@H]6O)[C@]5(C)C4CC[C@]3(C)[C@H]1[C@@H]2C (stereo not given in full)
Potency [1]: inactive
Potency [2]: inactive

COc1ccc(/C=C/C(=O)O[C@@H]2[C@@H](O)[C@H](C)O[C@@H](OC3C4C=COC(O[C@@H]5O[C@H](CO)[C@@H](O)[C@H](O)[C@H]5O)C4C4(CO)OC34)[C@@H]2O)cc1OC (stereo not given in full)
Potency [1]: inactive
Potency [2]: inactive

O=C(/C=C/c1ccc(O)c(O)c1)OCc1ccccc1O[C@@H]1O[C@H](CO)[C@@H](O)[C@H](O)[C@H]1O
Potency [1]: inactive
Potency [2]: inactive

C=C1CCC2C(C)(COC3OC(COC(=O)CC(=O)O)C(O)C(O)C3O)CCCC2(C)C1CCC1=CCOC1=O (stereo not given)
Potency [1]: inactive
Potency [2]: inactive

CCC/C=C/C(=O)O[C@H]1CC(C)(C)CC2[C@]13[C@H](O)O[C@@]21CCC2[C@@]4(C)CC[C@H](O[C@@H]5O[C@H](C(=O)O)[C@@H](O)[C@H](O[C@@H]6O[C@H](CO)[C@H](O)[C@H](O)[C@H]6O[C@@H]6O[C@@H](C)[C@H](O)[C@@H](O)[C@H]6O[C@@H]6OC[C@](O)(CO)[C@H]6O)[C@H]5O[C@@H]5O[C@H](CO)[C@H](O)[C@H](O)[C@H]5O)C(C)(C)C4CC[C@@]2(C)[C@]1(C)C[C@H]3OC(C)=O (stereo not given in full)
activity change, negative = viability loss [1]: -22.9% [at 9.23 µM]
activity change, negative = cell killing [2]: -16.1% [at 9.23 µM]

CC(=O)[C@@H]1CC[C@]2(C(=O)O)CC[C@]3(C)C(CCC4[C@@]5(C)CC[C@H](O)C(C)(C)C5CC[C@]43C)C12 (stereo not given in full)
Potency [1]: 7.96 µM (active)
Potency [2]: inactive

CC1OC(OC2C(O)C(C(=O)O)OC(OC3CCC4(C)C(CCC5(C)C4C=CC4=C6CC(C)(C)CC(O)C6(C)CCC45C)C3(C)C)C2OC2OCC(O)C(O)C2O)C(O)C(O)C1O (stereo not given)
outcome [1]: inactive [at 9.23 µM]
outcome [2]: inactive [at 9.23 µM]

C[C@@H]1O[C@@H](O[C@H]2[C@H](OC(C#N)c3ccc(O)cc3)O[C@H](CO)[C@@H](O)[C@@H]2O)[C@H](O)[C@H](O)[C@H]1O (stereo not given in full)
Potency [1]: inactive
Potency [2]: inactive

CC(/C=C/C1(O)C(C)CC(O)CC1(C)C)OC1OC(CO)C(O)C(O)C1O (stereo not given)
Potency [1]: inactive
Potency [2]: inactive

COC1CC(OC2CCC3(C)C(=CCC4C3CCC3(C)C(C(C)O)CCC43O)C2)OC(C)C1OC1OC(C)C(OC2OC(COC3OC(COC4OC(CO)C(O)C(O)C4O)C(O)C(O)C3O)C(O)C(O)C2O)C(OC)C1O (stereo not given)
outcome [1]: inactive [at 9.23 µM]
outcome [2]: inactive [at 9.23 µM]

CC(=O)N[C@H](Cc1ccc(O)cc1)C(=O)N[C@H](CCCN=C(N)N)C(=O)N[C@H](Cc1ccccc1)C(N)=O (Ac-[dY]-[dR]-[dF]-NH2)
Potency [1]: inactive
Potency [2]: inactive

COC(=O)[C@H](OC(C)=O)[C@H]1C(C)(C)C(=O)[C@H]2CC3=C4CC(=O)O[C@@H](c5ccoc5)[C@]4(C)CCC3[C@@]1(C)C2=O (stereo not given in full)
Potency [1]: inactive
Potency [2]: inactive

COc1cc(C2Oc3c(O)cc(CCCO)cc3C2CO)ccc1O[C@H]1O[C@H](C)[C@@H](O)[C@H](O)[C@@H]1O (stereo not given in full)
Potency [1]: inactive
Potency [2]: inactive

COc1cc2c(cc1O)C1(OC)Cc3ccc4c(c3C1N(C)CC2)OCO4 (stereo not given)
Potency [1]: inactive
Potency [2]: inactive

CC(=O)c1c(C)cc(O)cc1O[C@@H]1O[C@H](CO)[C@@H](O)[C@H](O)[C@H]1O
Potency [1]: inactive
Potency [2]: inactive

O=C1Nc2ccc(O)cc2O[C@H]1O[C@@H]1O[C@H](CO)[C@@H](O)[C@H](O)[C@H]1O
Potency [1]: inactive
Potency [2]: inactive

CC(=O)OC1C(O)CC(O[C@@H]2O[C@H](CO)[C@@H](O)[C@H](O)[C@H]2O)C2CCC3C(=O)OC(c4ccoc4)CC3(C)C21 (stereo not given in full)
Potency [1]: inactive
Potency [2]: inactive

CC1=C2C(=O)O[C@@H](c3ccoc3)[C@]2(C)CCC1
Potency [1]: inactive
Potency [2]: inactive

O=C1NC(Cc2ccc(O)cc2)C(=O)N2CCCC12 (stereo not given)
Potency [1]: inactive
Potency [2]: inactive

C=C1CC2C3(C)C(O)CC(=O)C(C)(C)C3C(OC(C)=O)C(OC(C)=O)C2(C)C2C(=O)OC(C)(C(=O)OC)C(=O)C12C (stereo not given)
Potency [1]: inactive
Potency [2]: inactive

COC(=O)CC1(O)C(=O)Nc2ccccc21 (stereo not given)
Potency [1]: inactive
Potency [2]: inactive

COc1c2c(c(C)c3c1C(=O)OC3)O[C@@]1(C)C[C@@H](O)[C@]34O[C@](OC)(CC[C@]3(C)[C@H]1C2)OC4(C)C
Potency [1]: inactive
Potency [2]: inactive

CC(C)(O)C1CCC2(C)C3C(O)C4C(C13)C42CO (stereo not given)
Potency [1]: inactive
Potency [2]: inactive

COC(=O)C1C(c2ccc(O)cc2)C(C(=O)OC)C1c1ccc(O)cc1 (stereo not given)
Potency [1]: inactive
Potency [2]: inactive

C[C@]12CC[C@@H]3c4ccc(O[C@@H]5O[C@H](C(=O)O)[C@@H](O)[C@H](O)[C@H]5O)cc4CC[C@H]3[C@@H]1CCC2=O
Potency [1]: inactive
Potency [2]: inactive

CC1(CO)CC2C(O)C(=O)C3(CO)CC3(C)C2C1 (stereo not given)
Potency [1]: inactive
Potency [2]: inactive

C=C1[C@@H]2[C@H]3OC(=O)C(=C)[C@@H]3CC[C@@](C)(O)[C@@H]2C[C@@H]1O[C@@H]1O[C@H](CO)[C@@H](O)[C@H](O)[C@H]1O
Potency [1]: inactive
Potency [2]: inactive

COc1ccc(C(=O)O[C@H]2CC(C)=CC[C@@]3(C)[C@@H](OC(C)=O)C[C@@](O)(C(C)C)[C@H]23)cc1
Potency [1]: inactive
Potency [2]: inactive

C[C@@H](O)[C@H](N)C(=O)N1CCC[C@H]1C(=O)N1CCC[C@H]1C(=O)N[C@H](C(N)=O)[C@@H](C)O (H-TPPT-NH2)
activity change, negative = viability loss [1]: 0.764% [at 9.23 µM]
activity change, negative = cell killing [2]: -0.759% [at 9.23 µM]

CC1(CCC(=O)O)C(=O)C=CC23CC4CC(OC4(C)C2O)C13 (stereo not given)
Potency [1]: inactive
Potency [2]: inactive

CC1(C)CC[C@]2(C(=O)O)CC[C@]3(C)C(=CCC4[C@@]5(C)CCC(O[C@@H]6OC[C@H](O)[C@H](O)[C@H]6O[C@@H]6O[C@H](CO)[C@@H](O)[C@H](O)[C@H]6O)[C@@](C)(CO)C5CC[C@]43C)[C@@H]2C1 (stereo not given in full)
Potency [1]: inactive
Potency [2]: inactive

O=C(CCO[C@@H]1O[C@H](CO)[C@@H](O)[C@H](O)[C@H]1O)c1ccc(O)cc1
Potency [1]: inactive
Potency [2]: inactive

C1CCN2CC3C[C@@H](CN4CCCC[C@@H]34)[C@H]2C1
Potency [1]: inactive
Potency [2]: inactive

CCC(CCO[C@@H]1O[C@H](CO[C@H]2OC[C@](O)(CO)[C@H]2O)[C@@H](O)[C@H](O)[C@H]1O)C(C)(C)O (stereo not given in full)
Potency [1]: inactive
Potency [2]: inactive

C/C=C1\[C@H](O[C@@H]2O[C@H](CO)[C@@H](O)[C@H](O)[C@H]2O)OC=C(C(=O)OC)[C@H]1CC(=O)OC
Potency [1]: inactive
Potency [2]: inactive

COc1ccc(C(O[C@@H]2O[C@H](CO)[C@@H](O)[C@H](O)[C@H]2O)C(CO)Oc2ccc(/C=C/CO)cc2OC)cc1O (stereo not given in full)
Potency [1]: inactive
Potency [2]: inactive

C[C@@H]1O[C@@H](O[C@H]2[C@H](O[C@H]3[C@H](O[C@H]4CC[C@@]5(C=O)C(CC[C@]6(C)C5CC=C5C7CC(C)(C)C[C@@H](O)[C@]7(C)CC[C@]56C)C4(C)C)O[C@H](C(=O)O)[C@@H](O)[C@@H]3O)OC[C@@H](O)[C@@H]2O)[C@H](O)[C@H](O)[C@H]1O (stereo not given in full)
activity change, negative = viability loss [1]: -2.85% [at 9.23 µM]
activity change, negative = cell killing [2]: -3.05% [at 9.23 µM]

CC(/C=C/C1(O)C2(C)COC1(C)CC(=O)C2)O[C@@H]1O[C@H](CO)[C@@H](O)[C@H](O)[C@H]1O (stereo not given in full)
Potency [1]: inactive
Potency [2]: inactive

CC1=C2C3OC(=O)C(C)C3(O)CCC2(C)CCC1=O (stereo not given)
Potency [1]: inactive
Potency [2]: inactive

C=CC1C(O[C@@H]2O[C@H](CO)[C@@H](O)[C@H](O)[C@H]2O)OC=C(C(=O)OC)C1Cc1nccc2c1[nH]c1ccccc12 (stereo not given in full)
Potency [1]: inactive
Potency [2]: inactive

CC[C@H]1OC(=O)[C@H](C)[C@@H](O[C@H]2C[C@@](C)(OC)[C@@H](O)[C@H](C)O2)[C@H](C)[C@@H](O[C@@H]2O[C@H](C)C[C@H](N(C)C)[C@H]2O)[C@@](C)(O)C[C@@H](C)[C@@H]2N[C@@H](COCCOC)OC([C@H]2C)[C@]1(C)O
Potency [1]: inactive
Potency [2]: inactive

CC(=O)c1c(C)cc(O[C@@H]2O[C@H](CO)[C@@H](O)[C@H](O)[C@H]2O)cc1O
Potency [1]: inactive
Potency [2]: inactive

COC1=CC(=O)O[C@@H](/C=C/c2ccccc2)[C@@H]1O
Potency [1]: inactive
Potency [2]: inactive

COc1cc(/C=C/C(=O)OC(C)(C)C(OC2OC(CO)C(O)C(O)C2O)C(=O)OCc2ccc(OC3OC(CO)C(O)C(O)C3O)cc2)ccc1O (stereo not given)
Potency [1]: inactive
Potency [2]: inactive
